Test results reported in PubChem BioAssay (NCATS).
Records with an inconclusive call do not appear. Calls of active or inactive are those of the source. Unless noted, the call rests on the fitted dose curve; in most records, active means well fitted curve in the direction sought with a large enough effect; inconclusive means small, poorly fitted or top-dose-only effect, or another doubt; inactive means no such curve, though single readings can be large; an effect the other way counts as inactive or inconclusive.

Key:
[1] = NS1 protein of Zika virus - qHTS assay to identify small molecule inhibitors in human HEK 293 cells (AID 1347053);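 further: plate controls were infected untreated cells for no effect and uninfected cells for full effect; nearly all actives have a fitted effect of over 55% in size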
In short: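 TR-FRET signal from two anti-ZIKV NS1 antibodies quantified NS1 in HEK 293 cells 24 h after MR766 infection at MOI = 0.5; compounds were added 1 h before virus. Uninfected cells and infected cells defined the NS1 normalization range.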

[2] = target: T1, Tyrosine-protein phosphatase non-receptor type substrate 1 (Homo sapiens) + Leukocyte surface antigen CD47 (Homo sapiens) (UniProt P78324+Q08722); test: CD47-SIRPalpha protein protein interaction - LANCE assay qHTS validation (AID 1347057; active means well fitted curve in the direction sought with a large enough effect in the signal ratio, with a control signal flat, not every such curve was filed as active; the % refers to the signal ratio)
In short: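 Inhibition of soluble CD47/SIRPalpha ectodomain association by titrated compounds, measured as 665/615 nm time-resolved FRET ratio after sequential 30 min room-temperature incubations.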

[3] = target: Parathyroid hormone/parathyroid hormone-related peptide receptor (Homo sapiens) (UniProt Q03431); test: qHTS for PTHR1 Agonists: Optimization Screen against the NCGC LOPAC library (AID 1347079);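 further: GloSensor cAMP luminescence in HEK-293 GP2 cells expressing human PTHR1 with IBMX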; further: potency means the concentration at half of the fitted maximal effect
In short: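 Signal increase flags agonism. GP2 cells, derived from HEK-293, express human PTHR1 and a GloSensor cAMP construct.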

[4] = target: N-terminal Xaa-Pro-Lys N-methyltransferase 1 (Homo sapiens) (UniProt Q9BV86); test: qHTS Assay for Inhibitors of N-terminal methyltransferase 1 (NTMT1): LOPAC validation of the NTMT1 SAHH-coupled ThioGlo3 Assay (AID 1347143);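 further: SAH from peptide methylation measured as thiol fluorescence via SAHH coupling and ThioGlo3; nearly all actives have a fitted effect of over 70% in size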; further: potency means the concentration at half of the fitted maximal effect
In short: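 Steps: dispense 125nM NTMT1; pin-transfer test compounds at several concentrations, with 1uM RCC1-6 peptide as control; incubate 1 min; start with reagent holding 100uM SAM, 10uM SAHH, 15uM ThioGlo3; read at 0 and 30 min.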

[5] = system: Zika virus NS2B-NS3 protease; test: Primary screen GU AMC qHTS for Zika virus inhibitors (AID 1347154);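 further: 0% = no-inhibitor control and -100% = no-enzyme control; nearly all actives have a fitted effect of over 70% in size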
In short: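 Unlinked Zika NS2B hydrophilic domain–NS3 protease complex at 25 nM in 10 mM Tris-HCl pH 8.0, 0.01% Tween 20, with an AMC peptide substrate. Fluorescence change (340/450 nm) over 15 min at room temperature, normalized to controls, fitted to 4-parameter Hill.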

[6] = target: T1, Tyrosine-protein phosphatase non-receptor type substrate 1 (Homo sapiens) + Leukocyte surface antigen CD47 (Homo sapiens); test: CD47-SIRPalpha protein protein interaction - Alpha assay qHTS validation (AID 1347059);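 further: bead proximity luminescence from CD47 binding SIRPalpha after compound preincubation with SIRPalpha; on the % scale 0 is the no-effect control and ±100 the full control effect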
In short: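 SIRPalpha-biotin 25 nM + cpd, 30 min RT, dark; add CD47-His 12.5 nM, 30 min; add Ni-NTA/SAV beads 10 ug/mL, 30 min; AlphaScreen. Buffer PBS pH 7.4 + 0.05% IGEPAL CA-630. Non-biotinylated SIRPalpha as control inhibitor.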

[7] = target: Lysine-specific demethylase 5B (Homo sapiens) (UniProt Q9UGL1); test: Optimization screen for KDM5B Histone Demethylases FDH coupled qHTS against the LOPAC library (AID 1347166); details: KDM5B demethylation, FDH-coupled NADH fluorescence (FDH is formaldehyde dehydrogenase); at 57.5 µM (top of the series); further: 0% is about no effect
In short: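 KDM5BDeltaAP (200nM final) in 50mM HEPES pH 7.5, 0.01% Tween-20 was preincubated with compound for 10 min at room temperature. A substrate mix of 12.5uM H3K4Me3, 25uM a-ketoglutarate, ascorbate, Fe2+, NAD+ and formaldehyde dehydrogenase was then added. NADH fluorescence (340/450 nm) was read initially and after 30 min.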

[8] = target: T1, Tyrosine-protein phosphatase non-receptor type substrate 1 (Homo sapiens) + Leukocyte surface antigen CD47 (Homo sapiens); test: CD47-SIRPalpha protein protein interaction - HTRF assay qHTS validation (AID 1347058; active means well fitted curve in the direction sought with a large enough effect in the signal ratio, not every such curve was filed as active; the % refers to the signal ratio; further: 0% is about no effect)
In short: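 Soluble extracellular domains (6His-CD47, Avi-tag-biotinylated SIRPalpha) in PBS pH 7.4 with 0.05% IGEPAL CA-630. Compounds were preincubated 30 min at RT with CD47 and anti-His-Eu, then SIRPalpha and SAV-XL665 were added. TR-FRET 665/615 ratio.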

[9] = system: Zika virus NS2B-NS3 protease (unlinked); test: Optimization of GU AMC qHTS for Zika virus inhibitors: Unlinked NS2B-NS3 protease assay (AID 1347151); further: nearly all actives have a fitted effect of over 80% in size; further: potency means the concentration at half of the fitted maximal effect
In short: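 Fluorescence read-out (340 nm ex / 450 nm em) of AMC peptide cleavage, taken immediately and after 15 min at room temperature (~20% conversion). Enzyme was the unlinked NS2B–NS3 complex at 25 nM in Tris pH 8.0 buffer.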

[10] = system: Zika virus NS2B-NS3 protease (linked construct); test: Confirmatory screen NINDS AMC qHTS for Zika virus inhibitors (AID 1347152);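 further: AMC fluorescence gain from cleaved Bz-Nle-KRR-AMC substrate over 15 min; top concentration of the series differs between compounds; 0% = no-inhibitor control and -100% = no-enzyme control; nearly all actives have a fitted effect of over 70% in size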
In short: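 Linked NS2B-NS3 1 nM, Tris pH 8.0/0.01% Tween 20; cpd 15 min RT dark; + Nle-KRR-AMC 10 µM (Km 18.3 µM); read 0 and 15 min, 340/450 nm; %inh vs controls, 4-param Hill.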

[11] = system: Zika virus NS2B-NS3 protease (unlinked complex); test: Confirmatory screen GU AMC qHTS for Zika virus inhibitors (AID 1347153);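 further: percent inhibition with 0% = no inhibitor control and 100% = no enzyme control; nearly all actives have a fitted effect of over 70% in size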
In short: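 Fluorescence change (ex 340/em 450 nm) over 15 min, ~20% substrate conversion, normalized to no-inhibitor and no-enzyme controls, then Hill-fitted. Unlinked protease at 25 nM; AMC peptide 10 µM.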

[12] = system: Zika virus NS2B-NS3 protease (linked); test: 384 well plate NINDS AMC confirmatory qHTS for Zika virus inhibitors (AID 1347163);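 further: linked protease at 5 30 or 60 nM final depending on run; fluorescence of AMC released from Ac-VKTGKR-AMC peptide cleaved by the protease; top concentration of the series differs between compounds; 0% = no-inhibitor control and -100% = no-enzyme control; nearly all actives have a fitted effect of over 50% in size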
In short: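 Enzyme (5, 30 or 60 nM final) first met test compounds for ~15 min. The AMC-tagged peptide Ac-VKTGKR-AMC followed at 30 microM. Fluorescence was then recorded at 25 min and scaled against no-enzyme and no-inhibitor wells.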

[13] = Vero cells viability qHTS for Zika virus inhibitors (AID 1347167); further: on the % scale 0 is the no-effect control and ±100 the full control effect
In short: (§1)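 qHTS titration; 24-48 h compound exposure, 37 degrees C/5% CO2; DMEM, 4% FBS; CellTiter Glo ATP luminescence.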

[14] = HepG2 cells viability qHTS for Zika virus inhibitors (AID 1347168); further: on the % scale 0 is the no-effect control and ±100 the full control effect
In short: as §1

Furin (Homo sapiens) = Furin (Homo sapiens) (UniProt P09958); test: Furin counterscreen qHTS for Zika virus inhibitors (AID 1347149)
In short: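 Counterscreen measures cleavage of 2 microM BOC-RVRR-AMC, below its ~15 microM Km, by 5 nM full-length human furin at pH 7.0 after a 15-min compound preincubation. Inhibition derives from the 15-min fluorescence increase at 37C.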

[15] = ZIKV-mCherry secondary qHTS for Zika virus inhibitors (AID 1347158); further: top concentration of the series differs between compounds
In short: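 Read-out is percent infection: mCherry-positive Vero cells (nuclear-proximal intensity >450 RFU, 3 SD above negative controls) counted by high-content imaging of Hoechst-stained, PFA-fixed wells after 48-72 h with ZIKV-mCherry at MOI 1 and compound.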

[16] = Confirmatory screen NINDS Rhodamine qHTS for Zika virus inhibitors (AID 1347161); further: potency means the concentration at half of the fitted maximal effect; nearly all actives have a fitted effect of over 60% in size
In short: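 Kinetic fluorescence (Ex 480 nm, Em 540 nm) over 15 min with 1.5 microM Rhodamine110 peptide and 25 nM linked protease.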

[17] = system: Zika virus NS2B-NS3 protease (linked construct); test: 384 well plate NINDS Rhodamine confirmatory qHTS for Zika virus inhibitors (AID 1347164);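 further: fluorescence from protease cleavage of Ac-LKRR-rhodamine 110 substrate; potency means the concentration at half of the fitted maximal effect; nearly all actives have a fitted effect of over 65% in size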
In short: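 Fluorescence read at ex 485 nm/em 538 nm, 25 min after adding 10 microM Ac-LKRR-Rd substrate at room temperature in the dark; signal normalized to no-enzyme and no-inhibitor controls. Enzyme final 5, 30 or 60 nM; compounds, ~15 min preincubation.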

[18] = system: Zika virus NS2B-NS3 protease (linked construct); test: Primary screen NINDS Rhodamine qHTS for Zika virus inhibitors (AID 1347160); further: on the % scale 0 is the no-effect control and ±100 the full control effect; nearly all actives have a fitted effect of over 55% in size
In short: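 Enzyme (25 nM, linked NS2B-NS3) was preincubated 15 min with compound in 10 mM Tris-HCl pH 8.0, 0.01% Tween 20. Rhodamine110 substrate (1.5 microM) was then added and fluorescence read at start and after 15 min.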

Parathyroid hormone/parathyroid hormone-related peptide receptor (Homo sapiens), sequence (Q03431 whole entry, looked up): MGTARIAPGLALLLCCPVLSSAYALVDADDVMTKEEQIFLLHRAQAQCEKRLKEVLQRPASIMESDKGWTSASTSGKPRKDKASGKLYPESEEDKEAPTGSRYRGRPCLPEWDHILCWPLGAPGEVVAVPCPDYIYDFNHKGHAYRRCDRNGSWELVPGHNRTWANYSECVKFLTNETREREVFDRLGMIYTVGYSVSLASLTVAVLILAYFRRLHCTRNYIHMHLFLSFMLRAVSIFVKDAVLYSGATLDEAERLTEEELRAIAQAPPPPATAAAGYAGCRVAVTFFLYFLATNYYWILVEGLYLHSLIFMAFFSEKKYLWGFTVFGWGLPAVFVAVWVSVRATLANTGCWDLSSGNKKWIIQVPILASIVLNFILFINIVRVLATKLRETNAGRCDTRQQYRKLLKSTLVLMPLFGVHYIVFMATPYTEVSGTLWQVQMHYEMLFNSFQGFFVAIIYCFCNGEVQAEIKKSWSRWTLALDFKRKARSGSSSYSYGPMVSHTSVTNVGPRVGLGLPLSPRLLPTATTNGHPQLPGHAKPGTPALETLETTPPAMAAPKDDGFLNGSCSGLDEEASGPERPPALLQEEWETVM
N-terminal Xaa-Pro-Lys N-methyltransferase 1 (Homo sapiens), sequence (Q9BV86 whole entry, looked up): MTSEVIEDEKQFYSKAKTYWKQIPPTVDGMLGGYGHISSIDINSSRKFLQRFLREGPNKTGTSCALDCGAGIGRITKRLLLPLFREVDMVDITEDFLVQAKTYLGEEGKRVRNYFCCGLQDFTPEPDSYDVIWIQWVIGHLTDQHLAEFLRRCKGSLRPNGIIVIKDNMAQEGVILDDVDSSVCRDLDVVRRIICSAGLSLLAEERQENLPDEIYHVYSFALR
Lysine-specific demethylase 5B (Homo sapiens), sequence (Q9UGL1 whole entry, looked up): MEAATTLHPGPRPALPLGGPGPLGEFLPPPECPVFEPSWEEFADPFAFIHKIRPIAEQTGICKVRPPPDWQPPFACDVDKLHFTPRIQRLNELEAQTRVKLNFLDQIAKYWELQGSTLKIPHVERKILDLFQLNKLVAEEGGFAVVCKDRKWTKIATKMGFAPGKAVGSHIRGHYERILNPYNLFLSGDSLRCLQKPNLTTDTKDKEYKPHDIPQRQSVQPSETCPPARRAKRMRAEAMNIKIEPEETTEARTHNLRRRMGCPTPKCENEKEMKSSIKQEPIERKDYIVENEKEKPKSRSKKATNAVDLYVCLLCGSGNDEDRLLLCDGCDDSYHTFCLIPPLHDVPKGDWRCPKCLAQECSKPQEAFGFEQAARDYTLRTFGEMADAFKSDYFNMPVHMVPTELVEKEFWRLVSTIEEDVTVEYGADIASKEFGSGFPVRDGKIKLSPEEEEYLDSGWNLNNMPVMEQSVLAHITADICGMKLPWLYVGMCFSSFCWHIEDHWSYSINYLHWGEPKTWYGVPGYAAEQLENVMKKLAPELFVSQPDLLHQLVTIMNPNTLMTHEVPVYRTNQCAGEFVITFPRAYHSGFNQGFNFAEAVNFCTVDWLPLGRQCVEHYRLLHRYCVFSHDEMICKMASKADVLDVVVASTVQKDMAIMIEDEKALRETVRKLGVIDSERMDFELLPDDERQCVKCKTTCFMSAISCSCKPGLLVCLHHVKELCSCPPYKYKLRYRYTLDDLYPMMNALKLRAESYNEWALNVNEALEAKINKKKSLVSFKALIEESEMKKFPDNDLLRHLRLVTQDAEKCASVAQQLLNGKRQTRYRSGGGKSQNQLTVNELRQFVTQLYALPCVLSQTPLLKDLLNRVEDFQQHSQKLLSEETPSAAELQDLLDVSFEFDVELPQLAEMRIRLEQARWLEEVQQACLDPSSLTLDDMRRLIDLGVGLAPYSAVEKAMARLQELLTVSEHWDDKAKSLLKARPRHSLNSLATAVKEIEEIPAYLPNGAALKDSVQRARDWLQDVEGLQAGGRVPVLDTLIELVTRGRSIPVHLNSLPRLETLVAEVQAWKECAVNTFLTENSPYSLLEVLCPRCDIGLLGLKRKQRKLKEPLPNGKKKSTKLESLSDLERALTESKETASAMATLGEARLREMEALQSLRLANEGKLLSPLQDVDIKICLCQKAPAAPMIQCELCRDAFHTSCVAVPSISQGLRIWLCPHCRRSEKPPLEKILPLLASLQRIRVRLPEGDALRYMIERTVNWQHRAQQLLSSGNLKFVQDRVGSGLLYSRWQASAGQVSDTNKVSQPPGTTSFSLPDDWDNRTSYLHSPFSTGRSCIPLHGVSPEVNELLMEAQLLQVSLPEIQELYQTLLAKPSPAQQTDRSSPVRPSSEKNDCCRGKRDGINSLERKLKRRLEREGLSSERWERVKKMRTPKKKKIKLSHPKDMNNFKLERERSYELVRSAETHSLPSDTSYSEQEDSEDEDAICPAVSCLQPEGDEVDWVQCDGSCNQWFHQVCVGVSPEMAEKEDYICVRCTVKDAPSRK
T1 sequence (P78324 whole entry, looked up, the tested form may be a part): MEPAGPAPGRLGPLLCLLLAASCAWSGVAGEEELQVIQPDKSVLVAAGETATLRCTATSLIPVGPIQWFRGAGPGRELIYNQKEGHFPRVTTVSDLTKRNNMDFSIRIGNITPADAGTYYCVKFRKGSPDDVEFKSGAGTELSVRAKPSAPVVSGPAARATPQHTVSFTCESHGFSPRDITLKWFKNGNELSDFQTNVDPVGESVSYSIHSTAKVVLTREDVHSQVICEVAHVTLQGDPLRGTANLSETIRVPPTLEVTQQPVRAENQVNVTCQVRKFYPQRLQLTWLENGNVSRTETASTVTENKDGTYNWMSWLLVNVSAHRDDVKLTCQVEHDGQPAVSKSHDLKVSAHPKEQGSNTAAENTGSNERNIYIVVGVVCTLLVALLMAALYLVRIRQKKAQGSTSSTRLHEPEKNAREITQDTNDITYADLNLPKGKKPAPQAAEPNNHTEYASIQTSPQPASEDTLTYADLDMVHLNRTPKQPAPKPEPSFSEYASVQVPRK
T1 sequence (Q08722 whole entry, looked up, the tested form may be a part): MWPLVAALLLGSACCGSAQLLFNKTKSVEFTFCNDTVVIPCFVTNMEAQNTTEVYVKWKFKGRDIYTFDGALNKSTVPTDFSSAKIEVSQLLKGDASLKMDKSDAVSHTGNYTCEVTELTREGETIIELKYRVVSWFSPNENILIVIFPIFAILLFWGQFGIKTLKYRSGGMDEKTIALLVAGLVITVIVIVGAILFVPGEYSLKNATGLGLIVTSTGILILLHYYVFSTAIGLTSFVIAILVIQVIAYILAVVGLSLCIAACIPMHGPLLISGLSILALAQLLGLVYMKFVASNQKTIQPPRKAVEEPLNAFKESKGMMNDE
Furin (Homo sapiens), sequence (P09958 whole entry, looked up): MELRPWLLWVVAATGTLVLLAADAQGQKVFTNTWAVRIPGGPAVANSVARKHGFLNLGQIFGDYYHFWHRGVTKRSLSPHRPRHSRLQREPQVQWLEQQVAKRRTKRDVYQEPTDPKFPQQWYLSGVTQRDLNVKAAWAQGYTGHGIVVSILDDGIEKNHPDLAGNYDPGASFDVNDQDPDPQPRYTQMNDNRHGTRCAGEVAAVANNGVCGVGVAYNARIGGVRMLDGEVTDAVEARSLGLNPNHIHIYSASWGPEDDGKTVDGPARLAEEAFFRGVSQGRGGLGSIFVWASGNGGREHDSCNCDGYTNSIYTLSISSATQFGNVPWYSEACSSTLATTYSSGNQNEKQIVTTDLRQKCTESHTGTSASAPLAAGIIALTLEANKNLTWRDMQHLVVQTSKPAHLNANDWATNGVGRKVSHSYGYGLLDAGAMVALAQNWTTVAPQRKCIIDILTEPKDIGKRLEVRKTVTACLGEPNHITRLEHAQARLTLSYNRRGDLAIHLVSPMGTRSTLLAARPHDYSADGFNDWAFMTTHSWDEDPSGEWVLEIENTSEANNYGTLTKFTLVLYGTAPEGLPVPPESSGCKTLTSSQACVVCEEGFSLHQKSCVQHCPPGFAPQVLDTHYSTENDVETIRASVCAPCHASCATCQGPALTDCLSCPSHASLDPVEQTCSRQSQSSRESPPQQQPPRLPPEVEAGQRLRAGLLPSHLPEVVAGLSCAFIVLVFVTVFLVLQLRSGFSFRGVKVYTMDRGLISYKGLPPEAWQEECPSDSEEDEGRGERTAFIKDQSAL

CN1CCN(c2nc3cc(C(F)(F)F)ccc3n3cccc23)CC1
inactive: Potency [1] | outcome [2] | Potency [3] | Potency [5]
active: Potency [4] 39.8 µM

Nc1ccc2c3c(cccc13)C(=O)NC2=O
inactive: Potency [1] | Potency [6] | Potency [3] | Potency [4] | activity, negative = inhibition [7] -16.6%

CCCCCCC/C=C\CCCCCCCCC(=O)O
inactive: Potency [1] | outcome [8] | Potency [6] | Potency [3] | Potency [4] | activity, negative = inhibition [7] -29.9%
active: Potency [9] 21.2 µM

Nc1nc2ccc(Cl)cc2c2nc(-c3ccco3)nn12
active: Potency [3] 6.7 µM | Potency [4] 12.6 µM
inactive: Potency [1] | Potency [2] | Potency [10] | Potency [11] | Potency [5] | Potency [12] | Potency [13] | outcome [14]

CC[C@@H]1Cc2cc(O)ccc2C2=C1c1ccc(O)cc1C[C@H]2CC
inactive: Potency [1] | Potency [6] | Potency [3] | Potency [9]
active: Potency [4] 79.4 µM

O=S(=O)(c1cccc2c(Cl)cccc12)N1CCCNCC1
inactive: Potency [2] | Potency [6] | Potency [3] | Potency [9] | Potency [5] | activity, negative = inhibition [7] 1.08%

N[C@@H](Cc1c[nH]c2ccccc12)C(=O)O
inactive: Potency [1] | Potency [2] | Potency [6] | Potency [4] | Potency [9] | activity, negative = inhibition [7] -20.4%

CCCCOC(=O)NS(=O)(=O)c1sc(CC(C)C)cc1-c1ccc(Cn2c(CC)nc3c(C)cc(C)nc32)cc1
inactive: Potency [2] | outcome [8] | Potency [6] | Potency [3] | Potency [9] | activity, negative = inhibition [7] -19.3%

O=c1[nH]c(=S)[nH]c(-c2ccccc2)c1Cc1c(O)ccc2ccccc12
active: Potency [4] 79.4 µM | Potency [9] 7.52 µM | Potency [16] 3.49 µM | Potency [17] 70.8 µM
inactive: Potency [1] | outcome [8] | Potency [3] | Potency (Furin (Homo sapiens)) | Potency [15] | activity, negative = inhibition [7] -27.4% | Potency [13] | outcome [14]

NS(=O)(=O)c1cccc2c1c([N+](=O)[O-])cc1nc(O)c(O)nc12
active: Potency [4] 50.1 µM
inactive: Potency [1] | Potency [6] | Potency [3] | Potency [9] | Potency [5]

CN(C)S(=O)(=O)c1ccc2c(c1)/C(=C/c1cc3c([nH]1)CCCC3)C(=O)N2
inactive: Potency [1] | Potency [6] | Potency [3] | Potency [4] | Potency [9] | activity, negative = inhibition [7] -8.97%

O=C(O)Cc1c[nH]c2ccc(O)cc12
inactive: Potency [2] | outcome [8] | Potency [6] | Potency [3] | outcome [18]
active: Potency [4] 56.2 µM

Nc1ccc(-c2nc3ccc(-c4nc5ccc(N)cc5[nH]4)cc3[nH]2)cc1
active: Potency [9] 26.7 µM
inactive: Potency [1] | Potency [3]

N#C/C(=C\c1ccc(O)c(O)c1)C(=O)NCCCNC(=O)/C(C#N)=C/c1ccc(O)c(O)c1
active: Potency [4] 39.8 µM | Potency [9] 0.597 µM
inactive: Potency [1] | Potency [3]

COc1ccc(NC(=O)c2ccc(-c3ccc(-c4noc(C)n4)cc3C)cc2)cc1N1CCN(C)CC1
inactive: Potency [2] | outcome [8] | Potency [4] | Potency [9] | Potency [5] | activity, negative = inhibition [7] -1.51%
